Drawing on PubChem BioAssay (NCATS), this text covers outcome and Potency for 35 molecules.

In experiment [1] the target is Mitogen-activated protein kinase 10 (Mus musculus) (UniProt Q61831). Kind of experiment: JNK3 AlphaScreen Assay (AID 530; active = well fitted curve in either direction with a large enough effect, not every such curve was filed as active;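 also: kinase came from lysate of stimulated human HepG2 cells; signal reports phosphorylation of biotinylated GST-cJun 1-79 at Ser73 with 10 µM ATP; series mostly up to about 57 µM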). The gist of the method: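 qHTS format: compounds tested as titrations against IL-1beta/TNF-alpha-activated HepG2 lysate JNK3 with biotin-GST-cJun substrate and 10 uM ATP at room temperature. Loss of anti-phospho-cJun AlphaScreen signal indicates inhibition.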

The target in experiment [2] is Cytochrome P450 3A4 (Homo sapiens) (UniProt P08684). Kind of experiment: qHTS Assay for Activators of Cytochrome P450 3A4 (AID 885). Also: nearly all actives have a fitted effect of over 65% in size. The gist of the method: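 20nM CYP3A4 + 25uM Luciferin-PPXE (=KM), 200mM KPO4; cpd 10 min RT; NADPH regen, 60 min RT; stop w/ detection buffer, 20 min; luminescence. Normalized to 57 uM ketoconazole.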
Cytochrome P450 3A4 (Homo sapiens), sequence (P08684 whole entry, looked up): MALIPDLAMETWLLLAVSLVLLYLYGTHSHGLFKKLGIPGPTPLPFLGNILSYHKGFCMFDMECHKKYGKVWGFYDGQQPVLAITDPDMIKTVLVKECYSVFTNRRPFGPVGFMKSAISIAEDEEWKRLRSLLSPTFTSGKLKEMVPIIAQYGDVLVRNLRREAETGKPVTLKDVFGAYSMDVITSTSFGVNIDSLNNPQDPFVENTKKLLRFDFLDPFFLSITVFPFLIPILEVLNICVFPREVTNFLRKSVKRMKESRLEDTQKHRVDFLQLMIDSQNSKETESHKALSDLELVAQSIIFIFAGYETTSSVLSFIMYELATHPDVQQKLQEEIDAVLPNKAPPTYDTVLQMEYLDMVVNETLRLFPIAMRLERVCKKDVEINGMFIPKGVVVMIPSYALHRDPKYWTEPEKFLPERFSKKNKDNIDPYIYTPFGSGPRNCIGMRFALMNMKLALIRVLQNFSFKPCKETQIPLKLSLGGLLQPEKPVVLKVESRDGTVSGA
(qHTS replaces the single test concentration by a dilution series.)

Experiment [3] has as its target Calcium and integrin-binding protein 1 (Homo sapiens) (UniProt Q99828). Put plainly: Primary qHTS for Identification of Calcium Integrin Binding Protein 1 (CIB1) Competitor (AID 1508620).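 Also: GST tagged CIB1 binding a fluorescein labelled alphaIIb integrin peptide tracer; top concentration of the series differs between compounds.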 The procedure, abridged:
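Fluorescence polarization competition: GST-tagged CIB1 (1 uM final) preincubated with compound 15 min at room temperature, then FITC-labelled alphaIIb peptide (100 nM final) added. After 15 min at room temperature, polarization read at Ex 480/Em 540.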

Experiment [4] deals with Cytochrome P450 3A4 (Homo sapiens) (UniProt P08684). Kind of experiment: qHTS Assay for Inhibitors and Substrates of Cytochrome P450 3A4 (AID 884). Also: potency is read from the fitted curve at half-maximal effect; nearly all actives have a fitted effect of over 50% in size. The gist of the method: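 20 nM human CYP3A4 with 25 uM Luciferin-PPXE (at KM) in 200 mM KPO4, preincubated 10 min with compound; NADPH regeneration started a 60 min RT reaction. Luciferin detected by luminescence, normalized to 57 uM ketoconazole as full inhibition.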

Inconclusive results are not listed. Where a call stands in place of a potency, no number is given. Activity calls are given as the source filed them. Unless noted, calls follow the shape of the dose curve; as a rule, active = well fitted curve in the direction sought with a large enough effect; inconclusive = small, poorly fitted or top-dose-only effect, or another doubt; inactive = no such curve, though single readings can be large; an effect the other way counts as inactive or inconclusive.

Calcium and integrin-binding protein 1 (Homo sapiens), sequence (Q99828 whole entry, looked up): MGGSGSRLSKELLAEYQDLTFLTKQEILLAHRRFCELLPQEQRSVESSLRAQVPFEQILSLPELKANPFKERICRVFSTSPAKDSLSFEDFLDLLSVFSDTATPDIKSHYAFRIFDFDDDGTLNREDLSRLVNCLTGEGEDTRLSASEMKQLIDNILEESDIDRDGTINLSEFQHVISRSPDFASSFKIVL

`CCCn1c(-c2ccc(F)cc2)nc2c(N(C)CCN(C)C)nc(C)nc21`: in experiment [1], the call was inactive. Moreover, the Potency entry in experiment [2] and in experiment [3] was “inactive” in each case.

For the molecule `CCCn1c(C)nc2c(NC(C)CCCN(CC)CC)nc(C)nc21` (configuration not stated), the molecule was classed as inactive in experiment [1]. Also, the Potency entry in experiment [2] and in experiment [3] was “inactive” throughout.

As for `COCCN(CCOC)c1nc(C)nc2c1nc(-c1ccccc1)n2CCCN1CCCCC1C` (configuration not stated), the call in experiment [1] was inactive. The Potency in experiment [4] was 12.6 µM (active). Also, the Potency result in experiment [2] and in experiment [3] was “inactive” in each case.

Consider `Cc1nc(NC2CCCCC2)c2nc(-c3ccccc3)n(C(C)CN(C)C)c2n1` (configuration not stated), for which the result in experiment [1] was inactive. The Potency in experiment [4] was 12.6 µM (active). Moreover, the Potency entry in experiment [2] and in experiment [3] was “inactive” in each case.

On to `CCN1CCCC1Cn1c(-c2ccccc2)nc2c(N3CCOCC3)nc(C)nc21` (configuration not stated), for which the outcome in experiment [1] was inactive. Further, the Potency entry in experiment [2] and in experiment [3] was “inactive” throughout.

Take `Cc1nc(NCc2ccccc2)c2nc(-c3ccccc3)n(CCN(C)C)c2n1`: the outcome in experiment [1] was inactive. The Potency result in experiment [2] and in experiment [3] was “inactive” throughout.

For `CCCn1c(-c2ccc(F)cc2)nc2c(NCCN(CC)CC)nc(C)nc21`, the molecule was called inactive in experiment [1]. Besides, the Potency result in experiment [2] and in experiment [3] was “inactive” each time.

As to `CCCCNc1nc(C)nc2c1nc(-c1ccccc1)n2CCCCN(CC)CC`, the call in experiment [1] was inactive. Moreover, the Potency entry in experiment [2] and in experiment [3] was “inactive” throughout.

Turning to `CCCn1c(-c2ccc(F)cc2)nc2c(NC(C)CN(C)C)nc(C)nc21` (configuration not stated), in experiment [1], the molecule was classed as inactive. Besides, the Potency result in experiment [2] and in experiment [3] was “inactive” throughout.

Regarding `CCCn1c(C)nc2c(N3CCOCC3)nc(C)nc21`, the result in experiment [1] was inactive. Moreover, the Potency entry in experiment [2] and in experiment [3] was “inactive” in each case.

Consider `CCCn1c(C)nc2c(NCCCCN(CC)CC)nc(C)nc21`, for which the molecule was classed as inactive in experiment [1]. In addition, the Potency result in experiment [2] and in experiment [3] was “inactive” throughout.

With `CCCn1c(-c2ccc(F)cc2)nc2c(NCC3CCCN3CC)nc(C)nc21` (configuration not stated), the call in experiment [1] was inactive. The Potency result in experiment [2] and in experiment [3] was “inactive” throughout.

As to `COCCN(CCOC)c1nc(C)nc2c1nc(-c1ccccc1)n2CCN(C)C`, the call in experiment [1] was inactive. Besides, the Potency result in experiment [2] and in experiment [3] was “inactive” each time.

Turning to `Cc1nc(N2CCOCC2)c2nc(-c3ccccc3)n(CCN3CCCC3)c2n1`, the molecule was classed as inactive in experiment [1]. Also, the Potency result in experiment [2] and in experiment [3] was “inactive” in each case.

Turning to `Cc1nc(N2CCOCC2)c2nc(-c3ccccc3)n(CCN3CCOCC3)c2n1`, the call in experiment [1] was inactive. The Potency entry in experiment [2] and in experiment [3] was “inactive” each time.

As for `Cc1nc(N2CCOCC2)c2nc(-c3ccccc3)n(CCCN3CCOCC3)c2n1`, the result in experiment [1] was inactive. The Potency entry in experiment [2] and in experiment [3] was “inactive” throughout.

In the case of `CCCn1c(-c2ccc(F)cc2)nc2c(NCCCCN(C)C)nc(C)nc21`, the molecule was classed as inactive in experiment [1]. Besides, the Potency result in experiment [2] and in experiment [3] was “inactive” in each case.

For `CCCn1c(-c2ccc(F)cc2)nc2c(NCCN3CCSCC3)nc(C)nc21`, the call in experiment [1] was inactive. The Potency result in experiment [2] and in experiment [3] was “inactive” each time.

For `CCCn1c(C)nc2c(NCCN3CCOCC3)nc(C)nc21`, the outcome in experiment [1] was inactive. The Potency result in experiment [2] and in experiment [3] was “inactive” throughout.

On to `CCCn1c(C)nc2c(NC3CCN(Cc4ccccc4)C3)nc(C)nc21` (configuration not stated), for which the molecule was classed as inactive in experiment [1]. Moreover, the Potency entry in experiment [2] and in experiment [3] was “inactive” throughout.

With `COCCNc1nc(C)nc2c1nc(-c1ccccc1)n2CCCN1CCCCC1C` (configuration not stated), in experiment [1], the molecule was called inactive. In addition, the Potency result in experiment [2] and in experiment [3] was “inactive” in each case.

In the case of `Cc1nc(N2CCOCC2)c2nc(-c3ccccc3)n(CCCN3CCCCC3C)c2n1` (configuration not stated), in experiment [1], the result was inactive. Moreover, the Potency entry in experiment [2] and in experiment [3] was “inactive” throughout.

With `CCCn1c(-c2ccc(F)cc2)nc2c(NC3CC4CCC(C3)N4C)nc(C)nc21` (configuration not stated), in experiment [1], the molecule was called inactive. The Potency entry in experiment [2] and in experiment [3] was “inactive” in each case.

`CCN(CC)CCCn1c(-c2ccccc2)nc2c(N(CCOC)CCOC)nc(C)nc21`: the molecule was called inactive in experiment [1]. The Potency result in experiment [2] and in experiment [3] was “inactive” in each case.

`CCCCNc1nc(C)nc2c1nc(-c1ccccc1)n2CCCN(CC)CC`: in experiment [1], the result was inactive. In addition, the Potency entry in experiment [2] and in experiment [3] was “inactive” throughout.

`CCCn1c(C)nc2c(NCc3ccccc3)nc(C)nc21`: in experiment [1], the outcome was inactive. Moreover, the Potency entry in experiment [2] and in experiment [3] was “inactive” throughout.

As to `CCCn1c(C)nc2c(Nc3ccccc3)nc(C)nc21`, the molecule was classed as inactive in experiment [1]. Further, the Potency result in experiment [2] and in experiment [3] was “inactive” throughout.

For the molecule `CCCn1c(-c2ccc(F)cc2)nc2c(NCC3CCN(C)CC3)nc(C)nc21`, the result in experiment [1] was inactive. The Potency entry in experiment [2] and in experiment [3] was “inactive” each time.

Regarding `CCCn1c(C)nc2c(N(CCN(C)C)Cc3ccccc3)nc(C)nc21`, the molecule was classed as inactive in experiment [1]. Also, the Potency result in experiment [2] and in experiment [3] was “inactive” in each case.

Take `CCCn1c(C)nc2c(NC3CCCCC3)nc(C)nc21`: the outcome in experiment [1] was inactive. The Potency result in experiment [2] and in experiment [3] was “inactive” throughout.

`CCN(CC)CCCCn1c(-c2ccccc2)nc2c(N3CCOCC3)nc(C)nc21`: in experiment [1], the molecule was called inactive. For the same molecule, the Potency result in experiment [2] and in experiment [3] was “inactive” in each case.

Regarding `CCCn1c(-c2ccc(F)cc2)nc2c(N3CCC(N(C)C)C3)nc(C)nc21` (configuration not stated), the outcome in experiment [1] was inactive. The Potency result in experiment [2] and in experiment [3] was “inactive” in each case.

On to `CCN(CC)CCn1c(-c2ccccc2)nc2c(NCCOC)nc(C)nc21`, for which, in experiment [1], the outcome was inactive. The Potency result in experiment [2] and in experiment [3] was “inactive” each time.

Regarding `COCCNc1nc(C)nc2c1nc(-c1ccccc1)n2CCN1CCCC1`, in experiment [1], the molecule was called inactive. For the same molecule, the Potency result in experiment [2] and in experiment [3] was “inactive” each time.

Turning to `CCCCNc1nc(C)nc2c1nc(-c1ccccc1)n2CCN(C)C`, the result in experiment [1] was inactive. In addition, the Potency result in experiment [2] and in experiment [3] was “inactive” in each case.
